The text below walks through data of the supplement of paper PMC10681739.

This test addresses T1, ETS1 (UniProt P14921).
T1 sequence: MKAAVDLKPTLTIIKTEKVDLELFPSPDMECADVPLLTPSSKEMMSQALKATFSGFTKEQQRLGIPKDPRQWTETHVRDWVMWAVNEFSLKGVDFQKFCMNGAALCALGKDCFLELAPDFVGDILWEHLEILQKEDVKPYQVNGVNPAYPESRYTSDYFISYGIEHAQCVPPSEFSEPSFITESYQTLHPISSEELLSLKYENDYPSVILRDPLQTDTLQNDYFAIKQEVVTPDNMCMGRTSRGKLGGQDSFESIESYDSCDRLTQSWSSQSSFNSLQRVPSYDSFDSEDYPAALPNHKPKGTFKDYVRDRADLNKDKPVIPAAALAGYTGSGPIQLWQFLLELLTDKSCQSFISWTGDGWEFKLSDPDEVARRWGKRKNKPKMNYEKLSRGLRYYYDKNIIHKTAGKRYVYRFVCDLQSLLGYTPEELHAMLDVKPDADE
The test is described as follows: ETS1 binding intensity (PBM fluorescence) in presence of RUNX1, normalised to ETS1-only experiment (arbitrary fluorescence units); higher = stronger binding. The note with it: ETS1 concentration 1 nM; RUNX1 concentration 25 nM. On the procedure: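 Cooperative genomic-context PBM: 36-bp genomic probes with neighbouring ETS1 and RUNX1 sites, double-stranded on Agilent 4x180k arrays. Full-length recombinant human ETS1 (1 nM) was incubated alone or with RUNX1 (25 nM) and detected with anti-ETS1 antibody plus Alexa488 secondary. Value is the median fluorescence intensity over 4 replicate spots; the ETS1+RUNX1 data were normalised to the ETS1-only data using probes without RUNX1 sites. The 36-bp variable region sits on the array probe with constant linker/primer flanks that are not printed.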
In the case of GCCGTAGCGGAAGAGTGTTCGTGGTCATGTGACGCC, the ETS1 binding intensity was 814.

In the case of GAAGTGATGTTAGACGGATGTGGGTGGTGCCTCCGG, the ETS1 binding intensity was found to be 2790.

On to TGGAATTGAAAGGAAGCTGGCGCCACCGCAGAGGAC, for which the ETS1 binding intensity worked out at 2830.

In the case of GGGGGCGGAAGTTTCGGTGCATTGTGGGTTCTCCTG, the ETS1 binding intensity was determined as 1980.

Turning to CCGGGCTGCGGAAGGCGGGAACTCTGCGGTTCGCGG, the ETS1 binding intensity worked out at 2650.

With CGAAACGCGTTCCCCGGAAACCGCGCCCGGCTCCGA, the ETS1 binding intensity was 3230.

Consider AAACCCCAAACAGGAAGTGGTAAAGCAACCTGCATC, for which the ETS1 binding intensity was found to be 16400.

AGCAGCTGCCAGAGGAAGTCTGCGGTCGGAACAGGC: the ETS1 binding intensity turned out to be 10800.

Regarding CCGGTCCTGACCGGAAGCGGTAACCGTCACTCCTTC, the ETS1 binding intensity was found to be 29000.

For ATGTAAACAAGGATGTGAGTTCTGCGGCCACACTCT, the ETS1 binding intensity amounted to 763.

With TCCGGAAGTGGCACTGATGGGCGCCTGCGGCGGGGG, the ETS1 binding intensity came to 5500.

For the sequence AGCGTTTCCTGCCTGTCTGGGGCTGACAAACCACAA, the ETS1 binding intensity came to 492.

On to CGTGTGGGAGGCCGGAAGTTGCGGCTTCATTACTCG, for which the ETS1 binding intensity is 51000.

On to AGCACGTCCCCCTTCTTCCTCCCGCAGAGGGCCTGC, for which the ETS1 binding intensity worked out at 461.

Turning to TAGCCATCGTGCAAAGGATGTGGTGAAGTCAGTCAG, the ETS1 binding intensity worked out at 2620.

As to CTCCGATTGAGAACAGGAAGCCACAGGCCAATACAA, the ETS1 binding intensity came to 3260.

Take ACCAGAACAGGAAATGTTAGTGGTTGAGTTAACGGT: the ETS1 binding intensity amounted to 5800.

Consider AGCGGCTGCACAGGAAGTTGGTTTTCACAAAGGCAA, for which the ETS1 binding intensity stood at 6650.

Consider GTGGTCTCTCCCGGAAAAACCACTTCCACCGAGAAC, for which the ETS1 binding intensity was found to be 1440.

In the case of CAAGGGAACATCCTTAAACAGCTTGTGGTATTGCTG, the ETS1 binding intensity turned out to be 1060.

Regarding CTACCGGAAATGCAGCACCACGTAAAATGCGGTCGG, the ETS1 binding intensity worked out at 15800.

As for GGTCCGGAAACGATTCTGGACCTGCGGGTATATCCA, the ETS1 binding intensity stood at 1350.

Turning to ATATATCACCCCTTCCTTGCAAAACCACAAGACCAA, the ETS1 binding intensity came out at 1490.

Turning to GGCAACCGGCCCCGGAAGTTGCGGCAGGTGCGTCCA, the ETS1 binding intensity was 8090.

Regarding AAGGACCGACCCGTTTTCCGCCCGCAGCGGAGCTTG, the ETS1 binding intensity came out at 457.

As for GGAACGGAGGCGGAAGGGGCCCTGCGGCGACGACGT, the ETS1 binding intensity was found to be 1070.

In the case of TGGGGCCCGGAAGCGCTGGCGCCTTGCGGCCAGAAG, the ETS1 binding intensity was 3180.

Take GGAGGAAGAGAGGAAACGGGGGCGGCCGCAGCTTCT: the ETS1 binding intensity turned out to be 1070.

Regarding AGGTTAATACCCGGAACTACCACAACCGTCTTCCCT, the ETS1 binding intensity was 862.

In the case of CTACTTTCCGGTCAACGCGGCCTGCGGTACCACCTC, the ETS1 binding intensity stood at 720.

As to CCCTGACTTTTACGGAAATAGCGGTCCAAAAGCGCC, the ETS1 binding intensity is 1080.

For CCTGAGCGCCCGGAAGGAAGGCTGTGGTAGGTTGTC, the ETS1 binding intensity was found to be 1570.

For TCTGTGACTACGCGGATGTTGTGGGCGGCTACATGC, the ETS1 binding intensity amounted to 1810.

For the sequence TCAGAGACTTCCGCTCAGCAGCAGCTGCGGCCAGGC, the ETS1 binding intensity came out at 1330.

For ACTTCCAGGAAGCCCCATAGTCCAGAAACCCACACA, the ETS1 binding intensity is 402.

As to AGGTTTTGAAAGAGGAAACCACATACCCGAAAACCA, the ETS1 binding intensity was determined as 2030.

Take GTCCCCGACTTCCGCTCTCGGTTGGTGGTTGGCTTT: the ETS1 binding intensity was determined as 3430.

For GGTTCATTTCCTTTTCCTCCTTGTGGTATAAAAGAG, the ETS1 binding intensity is 985.

As to CCGCTTCCGGCCTTCGCCCGGCTTACCCGCGTCGCA, the ETS1 binding intensity amounted to 1740.

Take CCGATTTCCCCGGACGTGGTGAGACCGCGCTTCGTC: the ETS1 binding intensity is 855.
